From PubChem BioAssay (NCATS) come the findings set out here.

Molecules are shown by their SMILES. Values joined by “and” are separate entries in the source; they are usually repeats but may differ in a detail not shown here. Equal entries are not always repeated. Records with an inconclusive call do not appear. Active and inactive are the calls of the source. The call rests on the fitted dose curve; in most records, active means well fitted curve in the direction sought with a large enough effect; inconclusive means small, poorly fitted or top-dose-only effect, or another doubt; inactive means no such curve, though single readings can be large; an effect the other way counts as inactive or inconclusive.

A short description of assay [1]: P-glycoprotein substrates identified in KB-8-5-11 adenocarcinoma cell line, qHTS therapeutic library screen (AID 1346987). Further: nearly all actives have a fitted effect of over 65% in size. The method, boiled down: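 Compounds are pinned in dose-response onto KB-8-5-11 cells (500 cells/well, colchicine-free medium) and left 72 h at 37 degree C. CellTiter-Glo luminescence then yields AC50 values.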
(In general: In qHTS, concentration-response curves come from the screen itself.)

Assay [2] can be described thus: NS1 protein of Zika virus - qHTS assay to identify small molecule inhibitors in human HEK 293 cells (AID 1347053). Further: nearly all actives have a fitted effect of over 55% in size. The method, boiled down: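 In this cell-based screen, HEK 293 cultures received compound for one hour before Zika MR766 at MOI = 0.5. NS1 was quantified 24 hours later by TR-FRET, normalized to virus-free wells and infected wells.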
Assay [3] is described as follows: qHTS of pediatric cancer cell lines to identify multiple opportunities for drug repurposing: Primary screen for TC32 cells (AID 1347089). Further: nearly all actives have a fitted effect of over 60% in size. The method, boiled down:
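qHTS, TC32, 48 h drug treatment, CellTiter-Glo luminescence as a proxy for metabolically active cells; primary top concentration 46 µM (MIPE 11-pt, NPC 8-pt); confirmatory 11-pt.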

The nature of assay [4]: qHTS of pediatric cancer cell lines to identify multiple opportunities for drug repurposing: Primary screen for DAOY cells (AID 1347090). Further: nearly all actives have a fitted effect of over 55% in size. The method, boiled down:
(§1)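 Eight- or eleven-point concentration series, 48 h treatment at 37 degrees C in growth media; readout CellTiter-Glo luminescence. Potency and efficacy were taken from the concentration-response curves.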

Assay [5] is described as follows: qHTS of pediatric cancer cell lines to identify multiple opportunities for drug repurposing: Primary screen for SJ-GBM2 cells (AID 1347091). In outline: as §1
Assay [6] is described as follows: qHTS of pediatric cancer cell lines to identify multiple opportunities for drug repurposing: Primary screen for A673 cells (AID 1347092). Further: nearly all actives have a fitted effect of over 45% in size. In outline: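 Luminescence from CellTiter-Glo, taken after 15 min at room temperature, served as the proxy for metabolically active cells following 48 h treatment. Both potency and efficacy were taken from curves fitted to the titration data.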

The nature of assay [7]: qHTS of pediatric cancer cell lines to identify multiple opportunities for drug repurposing: Primary screen for SK-N-MC cells (AID 1347093). The method, boiled down: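 Metabolically active cells were quantified by ATP-dependent luminescence (CellTiter-Glo, 15 min at room temperature) following 48 h treatment. Cells had been plated at 500-1,000 per well and settled for 5 h beforehand.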

Assay [8] is described as follows: qHTS of pediatric cancer cell lines to identify multiple opportunities for drug repurposing: Primary screen for BT-37 cells (AID 1347094). In outline:
(§2)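 Following a 5-hour attachment period, cells at 500-1,000/well received compounds and were cultured for 48 hours. CellTiter-Glo was added and luminescence read to estimate viable, metabolically active cells.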

Assay [9] is described as follows: qHTS of pediatric cancer cell lines to identify multiple opportunities for drug repurposing: Primary screen for NB-EBc1 cells (AID 1347095). In outline:
as §2

A short description of assay [10]: qHTS of pediatric cancer cell lines to identify multiple opportunities for drug repurposing: Primary screen for SK-N-SH cells (AID 1347098). Further: nearly all actives have a fitted effect of over 65% in size. The method, boiled down: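 Cells (500-1,000/well) rested 5 h, then received compounds for 48 h; metabolically active cells were measured by CellTiter-Glo luminescence. Final concentrations spanned up to 46 µM (MIPE, 11-point) or 0.59 nM-46 µM (NPC, 8-point) in primary screens, 11-point in follow-ups.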

Assay [11] can be described thus: qHTS of pediatric cancer cell lines to identify multiple opportunities for drug repurposing: Primary screen for U-2 OS cells (AID 1347096). Further: nearly all actives have a fitted effect of over 50% in size. In outline: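 Cells (500-1,000/well) in growth media were settled 5 h at 37 degrees C, then given compounds for 48 h. Viability was read as CellTiter-Glo luminescence. Primary runs used MIPE at 11 points (0.78 nM-46 µM) and NPC at 8 points (0.59 nM-46 µM); follow-ups used 11 points.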

Assay [12] in a line: qHTS of pediatric cancer cell lines to identify multiple opportunities for drug repurposing: Primary screen for Saos-2 cells (AID 1347097). Further: nearly all actives have a fitted effect of over 40% in size. In outline:
as §2
Potency means the concentration at half of the fitted maximal effect.

For the compound `Cc1ccc(NC(=O)c2cccc(N(C)C)c2)cc1NC(=O)c1ccc(O)cc1`, the Potency entry in [1], in assay [2], in assay [4] and in assay [5] was “inactive” throughout. In addition, the Potency in assay [3] is 13.1 µM (active); in assay [6] it was 0.148 µM (active); in assay [7] it was 0.187 µM (active); in assay [8] it was 3.85 µM (active); in assay [9], 11.8 µM (active); in [10], 15.2 µM (active).
For the compound `CNC1CCC(N(Cc2cccc(-c3ccncc3)c2)C(=O)c2sc3ccccc3c2Cl)CC1` (stereo unspecified), the Potency was 11.8 µM (active) and 20.6 µM (active) in [1]; 9.35 µM (active) in assay [2]; 23.5 µM (active) in assay [5]; 14.8 µM (active) in assay [6]; 23.5 µM (active) in assay [7]; 24.3 µM (active) in [8]. In addition, the Potency in [9] was 26.4 µM (active); in assay [12], 26.4 µM (active); in assay [10], 24.1 µM (active). Also, the Potency entry in assay [3], in [4] and in [11] was “inactive” in each case.
As to `CS(=O)(=O)c1ccc(C2=C(c3ccccc3)C(=O)OC2)cc1`, the Potency entry in assay [1], in assay [2], in [3], in assay [4], in assay [5] and in assay [6] was “inactive” throughout. Also, the Potency entry in assay [7], in assay [8], in assay [9], in assay [11] and in assay [12] was “inactive” throughout.
On to `CC[C@]1(O)C[C@H]2CN(CCC3=c4ccccc4=N[C]3[C@@](C(=O)OC)(c3cc4c(cc3OC)N(C)[C@H]3[C@@](O)(C(N)=O)[C@H](O)[C@]5(CC)C=CCN6CC[C@]43[C@@H]65)C2)C1`, for which the Potency in [1] was 1.48 µM (active); in assay [2] it was 1.66 µM (active); in assay [3], 0.0587 µM (active); in assay [4], 0.469 µM (active); in assay [5] it was 0.001 µM (active); in [6], 0.0148 µM (active). Also, the Potency in assay [7] is 0.0235 µM (active); in assay [8], 0.122 µM (active); in assay [9] it was 0.0296 µM (active); in assay [12] it was 0.148 µM (active).
For the compound `N#CC(c1ccc(Cl)cc1)c1c(Cl)cc(-n2ncc(=O)[nH]c2=O)cc1Cl` (stereo unspecified), the Potency entry in assay [1], in [2] and in [3] was “inactive” in each case. Further, the Potency was 9.35 µM (active) in assay [4]; 23.5 µM (active) in assay [5]; 11.8 µM (active) in assay [6]; 9.35 µM (active) in [7]; 8.33 µM (active) in [9].
In the case of `c1ccc(CNc2nc(N3CCOc4ccccc43)nc3c2CCCC3)cc1`, the Potency result in [1], in assay [2], in assay [3], in assay [4], in assay [6] and in assay [11] was “inactive” throughout. The Potency in assay [5] was 23.5 µM (active).
In the case of `Cc1ccc(NC(=O)Nc2cc(C(F)(F)F)ccc2F)cc1Nc1ccc2c(c1)NC(=O)C2=Cc1ccc[nH]1`, the Potency was 10.5 µM (active) in assay [1]; 14.8 µM (active) in [4]; 10.5 µM (active) in assay [5]; 7.43 µM (active) in assay [6]; 24.3 µM (active) in assay [8]; 11.8 µM (active) in assay [9]. The figures for the Potency in assay [11], in assay [12] and in assay [10] were 23.5 µM (active), 20.9 µM (active) and 30.4 µM (active), respectively. For the same compound, the Potency result in assay [2] and in assay [3] was “inactive” each time.
For `O=C(O)C1=CO[C@@H](O[C@@H]2O[C@H](CO)[C@H](O)[C@H](O)[C@H]2O)[C@@H]2C(CO)=CC[C@H]12`, the Potency entry in assay [1], in [2], in assay [3], in assay [4], in assay [5] and in assay [6] was “inactive” throughout. Also, the Potency result in assay [7], in assay [8], in assay [9] and in assay [11] was “inactive” in each case. Besides, in assay [10], the Potency is 21.5 µM (active).
`COc1ccc(-c2oc3c(CC=C(C)C)c(O)cc(O)c3c(=O)c2O)cc1`: the Potency result in assay [1], in assay [2], in assay [3], in assay [8] and in assay [11] was “inactive” in each case. The Potency in assay [4] was 23.5 µM (active); in assay [5], 18.7 µM (active); in assay [6], 18.7 µM (active); in assay [7] it was 9.35 µM (active); in assay [9] it was 18.7 µM (active); in assay [12], 23.5 µM (active).
`CNC(=O)[C@H](CC1=CN=C2C=CCC=C12)NC(=O)[C@@H](CC(=O)NO)CC(C)C`: the Potency entry in [1], in assay [2], in assay [3], in assay [5] and in [11] was “inactive” throughout. The Potency was 0.0296 µM (active) in assay [4]; 0.0469 µM (active) in [6]; 0.0059 µM (active) in [7]; 0.685 µM (active) in [8]; 1.21 µM (active) in [10].
Take `Cc1ccc(C(=O)N(CCCN)[C@@H](c2oc3cc(Cl)ccc3c(=O)c2Cc2ccccc2)C(C)C)cc1`: the Potency was 0.0833 µM (active) in assay [1]; 10.5 µM (active) in assay [2]; 0.0033 µM (active) in assay [3]; 0.001 µM (active) in assay [4]; 0.001 µM (active) in [5]; 0.001 µM (active) in [6]. Besides, the Potency in assay [7] was 23.5 µM (active); in assay [8], 0.001 µM (active); in [9] it was 0.001 µM (active); in [12] it was 0.001 µM (active).
As to `CC(C)c1c(C(=O)Nc2ccccc2)c(-c2ccccc2)c(-c2ccc(F)cc2)n1CC[C@H](O)C[C@@H](O)CC(=O)O`, the Potency result in assay [1], in assay [2] and in assay [3] was “inactive” each time. In addition, the Potency is 11.8 µM (active) in assay [4]; 16.6 µM (active) in [5]; 18.7 µM (active) in [6]; 23.5 µM (active) in assay [7]; 18.7 µM (active) in [11]; 6.62 µM (active) in assay [12].
Regarding `Cc1nc2c([nH]1)CCN(C(=O)c1ccc(NC(=O)c3ccccc3-c3ccccc3)cc1)c1ccccc1-2`, the Potency result in assay [1], in [2], in assay [3], in [4], in [5] and in assay [6] was “inactive” in each case. The Potency result in [8], in assay [9], in assay [11], in assay [12] and in [10] was “inactive” each time.
Turning to `C=C[C@@H]1CN2CCC1C[C@@H]2C(O)c1ccnc2ccc(OC)cc12` (stereo partly specified), the Potency entry in assay [1], in [2], in assay [3], in assay [4], in [5] and in [6] was “inactive” each time. Further, the Potency entry in assay [7], in assay [11], in assay [12] and in [10] was “inactive” each time.
On to `CN(C)CCN(Cc1ccc(Cl)cc1)c1ccccn1`, for which the Potency result in assay [1], in assay [2], in [3], in assay [5], in assay [8] and in assay [11] was “inactive” throughout. Moreover, in assay [12], the Potency entry is “inactive”. Moreover, the figures for the Potency in assay [4], in assay [6] and in [7] were 29.6 µM (active), 18.7 µM (active) and 10.5 µM (active), respectively.
